Screen size: about 65,000 compounds; about 1,200 (1.8%) were called active. Cut-off read from the data, not from the text of the source: active = inhibition above about 50%; inactive = the rest. What follows is part of a selection rich in actives, with near analogues and random picks from the rest.
What follows are molecules tested against Gag-Pol polyprotein (Human immunodeficiency virus type 1 group M subtype B (isolate HXB2)) (UniProt P04585) (assay: blockers of HIV-1 RNase H RNA/DNA cleavage – biochemical, fluorescence, primary screen (AID 565)). Conditions: RT-RNase H RNA/DNA duplex cleavage, at 10 µM, active compounds read high.

Structure (SMILES) | inhibition
c1ccc(-n2ncc3c2ncn2c(C4CCCCC4)nnc32)cc1 | -1.63% (inactive)
O=C(Cn1c(=S)nc2ccccn21)N1CCc2ccccc2C1 | -12.1% (inactive)
Cn1c(CNc2nc(-c3ccccc3)cs2)nnc1SCC(=O)c1ccccc1 | -5.65% (inactive)
COc1ccc(-c2n[nH]c(C)c2-c2ccc(OC)c(OC)c2)c(O)c1 | 3.91% (inactive)
O=C(Nc1ccc(-c2nnc(-c3ccccc3)o2)cc1)C1CCCO1 (stereo not drawn) | 4.33% (inactive)
N#CC(=C1SC=CS1)c1nc(-c2ccccc2)cs1 | 55.1% (active)
CCCOC(=O)Nc1ccccc1C(N)=O | -29.1% (inactive)
c1ccc(CSc2nnc(-c3ccco3)c(-c3ccco3)n2)cc1 | 97% (active)
COC(=O)Cc1nc2ccccc2[nH]1 | -25.6% (inactive)
N#Cc1ccc(OCCN2C(=O)NC3(CCSC3)C2=O)cc1 (stereo not drawn) | -7.99% (inactive)
COC(=O)c1ccc2c(=O)n(CC3CCCO3)c(=S)[nH]c2c1 (stereo not drawn) | 0.2% (inactive)
Cc1nc2nc(COc3ccccc3)[nH]n2c(=O)c1C | -3.44% (inactive)
COc1c(C)cccc1C(=O)Nc1cc(Cl)ccc1N1CCOCC1 | -7.75% (inactive)
O=C(NCCC1=CCCCC1)C1CCN(Cc2cnn(-c3ccccc3)c2-n2cccc2)CC1 | -3.34% (inactive)
CC(C)CNC(=O)C1CCCN(S(=O)(=O)c2ccc(-n3cnnn3)cc2)C1 (stereo not drawn) | 55.3% (active)
Brc1ccc(Nc2c3c(nc4ncnn24)CCC3)cc1 | -1.42% (inactive)
CCOC(=O)Cn1c(CN(Cc2ccccc2)Cc2ccccc2)nc2c1c(=O)[nH]c(=O)n2C | -4.21% (inactive)
O=C(Nc1ccc(-c2nnc(-c3ccccc3)o2)cc1)c1ccc(Br)o1 | -4.57% (inactive)
O=C(CCn1c(=S)[nH]c2ccccc2c1=O)NCCCN1CCCC1=O | -8.03% (inactive)
COCCCNC(=O)COc1cc(C)c(Cl)c(C)c1 | -96.5% (inactive)
CCc1ccc2oc(=O)cc(CN3CCCCC3C)c2c1 (stereo not drawn) | -13.3% (inactive)
COc1cc2c(cc1NC(=O)CN1CCN(S(=O)(=O)c3ccc(F)cc3)CC1)oc1ccccc12 | 56.4% (active)
COc1ccc(OC)c2c(N)c(C#N)c(C(F)(F)C(F)(F)F)nc12 | -3.29% (inactive)
Clc1ccc(Cc2nnc(-c3cccs3)o2)cc1 | -42.9% (inactive)
CCC(=O)NC(=Nc1nc2ccccc2s1)NC(=O)CC | -21.2% (inactive)

Structure (SMILES) | inhibition
CCOC(=O)c1c(NC(=O)c2cccs2)sc(C)c1C | -2.71% (inactive)
O=C(Nc1cc(N2CCOCC2)ncn1)NC1(C(F)(F)F)Oc2ccc(Cl)cc2O1 (stereo not drawn) | 62.3% (active)
Nc1ccc(-c2nnc(-c3ccc(-c4ccccc4)cc3)o2)cc1 | 80.5% (active)
CCCc1nnc(NC(=O)CN2C(=O)c3ccccc3S2(=O)=O)s1 | 89.7% (active)
Cc1cc(=O)n2nc(N3CCCC(C(=O)NCCC4=CCCCC4)C3)sc2n1 (stereo not drawn) | -4.48% (inactive)
Oc1ccc(-c2csc(Nc3cccnc3)n2)cc1 | 34.2% (inactive)
CCn1c(=O)cc(O)c2ccccc21 | -0.16% (inactive)
O=C(Nc1ccc2c(c1)OCCO2)C1CCCN(c2ncccn2)C1 (stereo not drawn) | 7.08% (inactive)
O=C(CN1C(=O)CSc2ncccc21)N1CCOCC1 | -4.9% (inactive)
CCOc1cc(S(=O)(=O)NCc2ccc3c(c2)OCO3)ccc1F | -4.32% (inactive)
COc1ccccc1CNC(=O)CCCn1c(=O)c2ccccc2n(CC(=O)NC2CCCC2)c1=O | -18.8% (inactive)
Cc1cccc(-n2c(C)nc3cc(C(=O)N4CCC5(CC4)OCCO5)ccc32)c1 | 3.01% (inactive)
O=C1NC(c2ccncc2)Nc2sc3c(c21)CCCC3 (stereo not drawn) | 12.9% (inactive)
C=C(C)Cn1c(N2CCN(CC)CC2)nc2c1c(=O)[nH]c(=O)n2C | 10.6% (inactive)
Cc1ccc(Nc2nc(CSc3nnnn3-c3ccccc3)cc(=O)[nH]2)cc1 | 2.45% (inactive)
COc1ccc(CCNc2ncnc3nc[nH]c23)cc1OC | -5.66% (inactive)
O=P(O)(CN1CCCCC1)CN1CCCCC1 | -5.45% (inactive)
O=C(c1ccccc1)N1CCN(C(=O)N2CCCCC2)CC1 | -10.1% (inactive)
CCOC(=O)Cn1c(N)c(C(=O)OC)sc1=S | 56.2% (active)
O=C(NCCCN1CCN(Cc2ccccc2)CC1)C1CCN(S(=O)(=O)N2CCCC2)CC1 | -16.5% (inactive)
CCOC(=O)c1sc(=S)n(-c2cccc(OC)c2)c1N | 65.1% (active)
COCC(=O)Nc1nnc(COc2ccccc2)s1 | -3.37% (inactive)
Cc1cccc(-n2c(N)c(C(=O)N3CCN(C)CC3)sc2=S)c1 | 90.6% (active)
CCc1nc(Nc2ccc3nccnc3c2)c2oc3ccccc3c2n1 | -0.27% (inactive)
Cc1c(C(=O)CN2CCOCC2)[nH]c2ccccc12 | -6.56% (inactive)

Structure (SMILES) | inhibition
COc1cccc(-n2c(SCC(=O)NC3CCCCC3)nc3n[nH]c(C)c3c2=N)c1 | -20% (inactive)
COc1ccc(OCC(=O)N2CCOCC2)cc1 | -8.89% (inactive)
CN1CCN(c2nc3c(c(=O)[nH]c(=O)n3C)n2Cc2cccc3ccccc23)CC1 | -0.99% (inactive)
Cc1noc(C)c1CSc1nc2cc(S(=O)(=O)N3CCOCC3)ccc2o1 | 86.2% (active)
O=C(O)c1cccc2c1C(=O)N(C1CCCCC1)C2 | -4.3% (inactive)
CCOC(=O)c1c(NC(=O)CSc2nnc(Cc3csc(N)n3)n2C)sc(C)c1C | -19.7% (inactive)
c1ccc2cc(OCCN3CCCC3)ccc2c1 | -14.7% (inactive)
COc1cc(C(=O)Nc2oc(-c3ccccc3)c(-c3ccccc3)c2C#N)cc(OC)c1OC | 80% (active)
O=S(=O)(c1ccc2ccccc2c1)N1CCN(S(=O)(=O)N2CCOCC2)CC1 | -6.43% (inactive)
Cc1nc(NC(=O)CCC(=O)O)sc1C(=O)N(C)C | 0.73% (inactive)
CCOC(=O)c1sc(NC(=O)C(CC)Sc2nccn2C)nc1C (stereo not drawn) | 7.42% (inactive)
c1ccc(Cc2nn3c(Cn4cnc5ccccc54)nnc3s2)cc1 | 82.6% (active)
COCCNC(=O)COc1ccc(C)c(C)c1 | -5.41% (inactive)
CCC(=O)Nc1sc(C(=O)N2CCCCC2)c(C)c1C#N | 0.57% (inactive)
O=C(OCc1nnc(-c2ccccc2)o1)c1ccc2c(c1)C(=O)N(CCc1ccccc1)C2=O | 16.2% (inactive)
O=c1cc(O)nc(SCc2ccccc2Cl)[nH]1 | -21.4% (inactive)
CCC1(C)Cc2c(sc3nc4n(c(=O)c23)CCCS4)CO1 (stereo not drawn) | -2.87% (inactive)
O=C(c1ccccc1-c1ccccc1)N1CCOCC1 | 4.44% (inactive)
COCCNC(=S)c1ccc(OC)cc1 | 88.3% (active)
COc1ccc(Cc2nnc(NS(=O)(=O)Cc3ccccc3)s2)cc1 | 1.94% (inactive)
CCN(CC)c1ccc2cc(C(=O)O)c(=O)oc2c1 | -8.5% (inactive)
CCN(CC)c1ccc2oc(=O)c(C)nc2c1 | 68.2% (active)
CCN(CC)CCN1C(=O)C(=O)/C(=C(/O)c2ccc(OC)c(OC)c2)C1c1ccccn1 (stereo not drawn) | 5.17% (inactive)
COc1nc(OC)nc(N(C)CCO)n1 | -8.92% (inactive)
CCOc1ccc(NC(=O)N2CCN(CC)CC2)cc1 | -4.55% (inactive)

Structure (SMILES) | inhibition
C/C(=C\C(=O)c1ccc(Br)cc1)N1CCCCC1 | -18.6% (inactive)
CCOC(=O)c1sc(NC(=O)c2cc(S(=O)(=O)N3CCOCC3)ccc2C)nc1C | 3.07% (inactive)
COc1cccc(NC(=O)CN(C)S(=O)(=O)c2ccc(C)cc2)c1 | -3.65% (inactive)
COc1cc(-c2nn3c(-c4cccc(C)c4)nnc3s2)cc(OC)c1OC | -7.33% (inactive)
CCCSc1nc2c(c(=O)[nH]c(=O)n2C)n1CCc1ccccc1 | -11.9% (inactive)
CCOC(=O)Cc1csc(NC(=O)Nc2ccccc2)n1 | -23.4% (inactive)
CC(=O)CCS(=O)(=O)c1ccc(C)c(C)c1 | -10.6% (inactive)
c1ccc(Nc2nc(-c3ccncc3)cs2)nc1 | -13.7% (inactive)
COc1ccc(N2C(=O)CN=C2Nc2cccc(C)c2C)cc1OC | 93.2% (active)
COc1ccc(Nc2oc(-c3ccccc3Cl)nc2C#N)cc1 | 54.5% (active)
Cc1ccc(C)n1-c1ccncc1 | -2.45% (inactive)
FC(F)(F)c1cc(-c2ccco2)nc(N2CCOCC2)n1 | -9.98% (inactive)
c1ccc(CSc2nnc(-c3ccco3)n2Cc2ccccc2)cc1 | -24.3% (inactive)
COc1ccc(C2C(C#N)=C(N)Oc3n[nH]c(C)c32)cc1CN1CCN(c2ccc(F)cc2)CC1 (stereo not drawn) | -5.93% (inactive)
CCc1nnc(NC(=O)CSc2nnc(-c3ccncc3)n2Cc2ccccc2)s1 | -7.97% (inactive)
Cc1ccccc1OCC(=O)Nc1ccc(N2CCN(C(=O)C(C)C)CC2)c(Cl)c1 | -29% (inactive)
Cc1ccc2c(c1)N(CCCC(=O)NCc1cccnc1)C(=O)CO2 | -14.5% (inactive)
COc1ccc(-c2nc(CS(=O)CC(=O)NCc3ccccn3)c(C)o2)cc1 (stereo not drawn) | 2.69% (inactive)
N#Cc1ccccc1-n1c(N)c(C(=O)N2CCCC2)sc1=S | 68% (active)
CN(c1ccccc1)c1ccc(/C=c2\s/c(=C(/C#N)C(=O)C(C)(C)C)n(Cc3ccco3)c2=O)cc1 | 71.8% (active)
O=c1nc2s/c(=C\c3ccco3)c(=O)n2nc1Cc1ccccc1 | 5.64% (inactive)
N#Cc1cccc(CSc2nnc(CCCO)n2-c2ccccc2)c1 | -5.32% (inactive)
CCc1ccc2oc(-c3ccc(N)cc3)nc2c1 | -12.6% (inactive)

Source: PubChem BioAssay AID565 (University of Pittsburgh Molecular Library Screening Center, 2006)
